Rows were chosen to be rich in hits. Some 5.9% of all compounds tested hit in one or more screens of this group.
GLP1R inv ag = inverse agonists of human GLP-1 receptor; P43220; HEK293 GLP-1R CRE-luciferase, luminescence, 24 h; GLP-1R form is constitutively active; Potency, µM (series often up to 38.3 µM), usual class: inhibitors; AID 624417; 410,000 tested, 1.6% active; note: nearly all actives have a fitted effect of over 55% in size
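Inverse agonism was detected as reduced cAMP-driven luciferase luminescence after 24 h compound treatment. The cells were HEK293 clones expressing constitutively active human GLP-1R with the reporter. Reporter-only and GPR119 cell lines served as counterscreen controls.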
GLP-1R agonist = agonists of human GLP-1 receptor | Potency, µM (doses to about 45.6 µM), actives largely listed as activators | HEK293 GLP-1R CRE-luciferase, luminescence, 4-6 h; cells express a hypersensitive GLP-1R form | AID 624172 | 380,000 tested, 0.007% active | P43220
GLP1R cytotox = cytotoxicity counter-screen for GLP-1 receptor inverse agonists | Potency, µM (highest dose often 38.3 µM), actives largely listed as inhibitors | HEK293 cAMP-luciferase reporter cells, luminescence, 24 h | AID 624418 | 410,000 tested, 0.13% active;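 note: loss of luciferase light is scored as toxicity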
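Compound-treated cells are incubated 24 hr at 37 deg C under 5% CO2 after a 12 hour attachment period, then luciferase detection reagent is added and luminescence is measured following 12 min at room temperature; lowered signal indicates toxicity.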
Gal4-VP16 FLuc = counter-screen for ROR gamma inhibitors: Gal4-VP16 reporter; Drosophila S2 Gal4-VP16 UAS-luciferase, luminescence, 20 h; 310,000 tested, 3.5% active; Potency, µM (doses to about 53.6 µM), most hits filed as inhibitors; AID 2546;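 note: Gal4-VP16 expression switched on by copper sulfate through the metallothionein promoter; nearly all actives have a fitted effect of over 50% in size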
RORg inh = ROR gamma (mouse) transcription inhibition; Drosophila S2 Gal4-RORgamma UAS-luciferase reporter, 20 h; Potency, µM (doses to about 53.6 µM), actives largely listed as inhibitors; 310,000 tested, 5.4% active; note: nearly all actives have a fitted effect of over 60% in size
Target sequence (P51450 whole entry, looked up, the tested form may be a part): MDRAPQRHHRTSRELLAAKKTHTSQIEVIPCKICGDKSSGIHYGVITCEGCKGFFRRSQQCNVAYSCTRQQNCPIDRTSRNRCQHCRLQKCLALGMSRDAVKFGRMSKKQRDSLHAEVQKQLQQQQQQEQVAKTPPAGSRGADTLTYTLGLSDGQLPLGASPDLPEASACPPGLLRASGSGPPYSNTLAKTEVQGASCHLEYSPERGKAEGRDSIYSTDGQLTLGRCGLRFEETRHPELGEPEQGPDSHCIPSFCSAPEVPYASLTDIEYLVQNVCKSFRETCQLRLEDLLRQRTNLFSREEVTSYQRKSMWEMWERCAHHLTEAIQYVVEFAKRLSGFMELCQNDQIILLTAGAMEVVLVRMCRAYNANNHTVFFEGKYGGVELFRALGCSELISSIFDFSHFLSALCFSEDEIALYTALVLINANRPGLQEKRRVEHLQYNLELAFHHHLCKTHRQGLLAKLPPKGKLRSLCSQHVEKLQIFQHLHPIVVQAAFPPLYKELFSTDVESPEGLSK
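A Gal4/UAS one-hybrid system in insect cells: metallothionein-promoter Gal4–ROR gamma fusion plus Photinus luciferase reporter. Copper sulfate 700 uM final, 20 hr ambient incubation, luminescent detection after 10 min with reagent.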
Each line names hits and unclear results; the compound was inactive in the other large screens; ! = not active in a repeat. Calls come from the whole dose curve; as a rule, active = well fitted curve in the direction sought with a large enough effect; inconclusive = small, poorly fitted or top-dose-only effect, or another doubt; inactive = no such curve, though single readings can be large; an effect the other way counts as inactive or inconclusive.

N#Cc1ccc(NC(=O)C2Cc3ccccc3CN2S(=O)(=O)c2ccc(F)cc2)cc1 (stereo unspecified)	GLP1R inv ag inconclusive (no result: GLP-1R agonist, Gal4-VP16 FLuc, RORg inh)
O=C(N/N=C/C1CC2CCC1C2)c1ccc2c(c1)OCO2 (stereo unspecified)	none
S=c1[nH]ncn1NCc1ccc(Cl)cc1Cl	Gal4-VP16 FLuc inconclusive, RORg inh 6.3µM
Cc1ccsc1C(=O)N/N=C/C=C/c1ccccc1[N+](=O)[O-]	Gal4-VP16 FLuc 5.6µM, RORg inh 5.6µM
COc1ccc(C(=O)NC2CCCc3ccccc32)cc1Br (stereo unspecified)	GLP1R inv ag inconclusive
N#C/C(=C(/O)COC(=O)c1ccc(Cl)c(S(=O)(=O)N2CCOCC2)c1)c1nc2ccccc2[nH]1	Gal4-VP16 FLuc 7.08µM, RORg inh 3.55µM
CN(C)C(=O)C1C2NC(=S)N(c3ccc(Cl)cc3)C1(C)Oc1ccc(Cl)cc12 (stereo unspecified)	GLP1R inv ag inconclusive, Gal4-VP16 FLuc inconclusive, RORg inh 10µM
CCCCc1nc2c(c3c1CC(C)OC3)CN(CCC(C)C)CC2 (stereo unspecified)	none (no result: GLP1R inv ag, GLP-1R agonist, GLP1R cytotox)
Cc1cc(N2CCCC2)ccc1NC(=O)COc1cccc(C(F)(F)F)c1	GLP1R inv ag inconclusive, Gal4-VP16 FLuc inconclusive, RORg inh 11µM
O=c1[nH]ncc(N2CCN(C(c3ccccc3)c3ccccc3)CC2)c1Cl	GLP1R inv ag 13µM
Cc1cccc(-n2ccnc2SCC(=O)Nc2ccc(F)cc2F)c1C	GLP1R inv ag inconclusive (no result: Gal4-VP16 FLuc, RORg inh)
CCCc1nn2c(=O)cc(COC(=O)c3ccccc3NC(=O)C3CCCCC3)nc2s1	none (no result: GLP-1R agonist, Gal4-VP16 FLuc, RORg inh)
Cc1ccc(CC(=O)Nc2nnc(-c3ccc(F)cc3)o2)c(C)c1	Gal4-VP16 FLuc 3.2µM, RORg inh 2.5µM
O=C(CCN1CCC(c2ccccc2)C1)c1ccc2c(c1)OCCO2 (stereo unspecified)	Gal4-VP16 FLuc 7.1µM!, RORg inh 7.1µM!
COc1ccc(N2C(=O)CSC23C(=O)N(CC(=O)NCCc2ccccc2)c2ccccc23)cc1 (stereo unspecified)	none (no result: Gal4-VP16 FLuc, RORg inh)
CC1CN(S(=O)(=O)c2cccc(C(=O)OC/C(O)=C(\C#N)c3nc4ccccc4[nH]3)c2)CC(C)O1 (stereo unspecified)	GLP1R cytotox inconclusive, Gal4-VP16 FLuc inconclusive, RORg inh 11.2µM
COc1ccc(NC(=S)Nc2cc(C)[nH]n2)cc1Cl	Gal4-VP16 FLuc inconclusive, RORg inh inconclusive
COCCNC(=O)c1cc2c(-c3ccccc3F)nn(C)c2s1	RORg inh inconclusive
CCCN1CCC(=O)N(C(CSc2ccc(OC)cc2)c2ccccc2)CC1 (stereo unspecified)	none (no result: GLP1R inv ag, GLP-1R agonist, GLP1R cytotox)
CCOC(=O)C1=NNC(C(=O)c2ccccc2)C1c1ccc(Cl)cc1 (stereo unspecified)	GLP1R inv ag inconclusive
Cc1cc(C)nc(N/N=C/c2ccccc2OCc2ccccc2)n1	GLP1R inv ag inconclusive, GLP1R cytotox inconclusive, Gal4-VP16 FLuc inconclusive, RORg inh 8.9µM
O=C(CCN1CCOCC1)c1ccc(Br)cc1	Gal4-VP16 FLuc 13µM, RORg inh inconclusive
CCOC(=O)c1c(NC(=O)C2=C(C)NC(=S)NC2c2ccc(CC)cc2)sc(C)c1C (stereo unspecified)	Gal4-VP16 FLuc 7.9µM, RORg inh 3.5µM (no result: GLP1R inv ag, GLP-1R agonist, GLP1R cytotox)
CCCN(CC1CC1)C(=S)NC(=O)c1cc(Br)ccc1Cl	GLP1R cytotox 3.16µM (no result: Gal4-VP16 FLuc, RORg inh)
Cc1nc2cnc(N3CCOCC3)nc2n(Cc2ccc(F)cc2)c1=O	none (no result: GLP1R inv ag, GLP-1R agonist, GLP1R cytotox)
O=C(C[C@H]1C[C@H](C(=O)N2CCOCC2)[C@@]2(CCC3CCCC3)c3[nH]c4cc(-c5ccco5)ccc4c3CCN2C1=O)NCCc1ccccn1	GLP1R inv ag inconclusive, GLP1R cytotox inconclusive (no result: Gal4-VP16 FLuc, RORg inh)
COc1cc(/C=N/NC(=O)CC(=O)NC2CCCCC2)ccc1O	none
CCN1C(=O)[C@H]2[C@H]3[C@H](O)[C@H](O)C/C(=N/NC(=O)OCc4ccc(OC)cc4)[C@@H]3CC[C@@H]2C1=O	none (no result: GLP1R inv ag, GLP-1R agonist, GLP1R cytotox)
C=CCNCCOCCOc1ccc(Cl)cc1C(C)(C)C	GLP1R inv ag inconclusive
CC(=O)Nc1ccc(Nc2cc(C)nc3c(-c4ccc(Cl)cc4)cnn23)cc1	Gal4-VP16 FLuc inconclusive, RORg inh inconclusive
Cc1ccc(C(=O)OCC(=O)Nc2ccccc2C(F)(F)F)cc1S(=O)(=O)N1CCCCC1	GLP1R inv ag 10µM (no result: Gal4-VP16 FLuc, RORg inh)
CCc1c(C)nc2ncnn2c1NCCc1ccc(Cl)cc1	Gal4-VP16 FLuc 11µM, RORg inh inconclusive
CCn1c(NC(=O)/C=C/c2ccc(F)cc2)nc2ccccc21	GLP1R inv ag inconclusive, GLP1R cytotox inconclusive, Gal4-VP16 FLuc inconclusive, RORg inh 1.3µM
CNC(=O)[C@@H]1C[C@H]1[C@@H](NC(=O)OCc1ccccc1)c1ccccc1	RORg inh 12.6µM!
COC(=O)C(CC(C)C)NS(=O)(=O)c1ccccc1Br (stereo unspecified)	RORg inh inconclusive (no result: GLP1R inv ag, GLP-1R agonist, GLP1R cytotox)
COc1ccc(C(=O)NCC(c2cccs2)S(=O)(=O)c2cccs2)cc1 (stereo unspecified)	none (no result: GLP-1R agonist, Gal4-VP16 FLuc, RORg inh)
CCOc1ccc(NC(=O)CSc2nc(=O)[nH]c3c2CCC3)cc1	none (no result: GLP-1R agonist, Gal4-VP16 FLuc, RORg inh)
O=C(C[C@H]1C[C@H](C(=O)N2CCOCC2)[C@@]2(CCC3CCCC3)c3[nH]c4cc(-c5ccco5)ccc4c3CCN2C1=O)NCCC1=CCCCC1	GLP1R inv ag 10µM (no result: Gal4-VP16 FLuc, RORg inh)
COc1ccc(Nc2oc(COc3ccc(Cl)cc3)nc2C#N)cc1	GLP1R inv ag inconclusive, GLP1R cytotox inconclusive, Gal4-VP16 FLuc inconclusive, RORg inh 16µM
O=C(Cn1ncn2c(cc3cc(F)ccc32)c1=O)NC1CCCCC1	none (no result: GLP-1R agonist, Gal4-VP16 FLuc, RORg inh)
CNC(=O)CSCc1c(Cl)cccc1Cl	none
C=C(C)C(=O)OCC(=O)NCc1ccccc1	GLP1R inv ag inconclusive, GLP1R cytotox 11µM
Cc1ccc(-c2nc3c4ccccc4n(CC(=O)NCc4ccc(F)cc4)c(=O)n3n2)cc1	none (no result: GLP-1R agonist, Gal4-VP16 FLuc, RORg inh)
COc1cc(C(=O)Nc2nc3ccc(S(C)(=O)=O)cc3s2)cc(OC)c1C	none
Cc1cc(C)nc(N/N=C/c2ccccc2OCC(=O)O)n1	none
CC[C@@H]1Cn2c(c3nc(-c4ccccc4)nc-3n(C)c2=O)N1	none (no result: GLP1R inv ag, GLP-1R agonist, GLP1R cytotox)
COc1ccc(/C=C/C(=O)NC(=S)N2CCCCC2)cc1OC	Gal4-VP16 FLuc inconclusive, RORg inh inconclusive
CC(C)Nc1oc(-c2ccccc2)nc1-c1cccc2ccccc12	none (no result: GLP1R inv ag, GLP-1R agonist, GLP1R cytotox)
Cc1cc(C)cc(SCc2noc(C(=O)NCC3CC3)c2C(=O)NCC2CC2)c1	GLP1R inv ag 8.9µM (no result: Gal4-VP16 FLuc, RORg inh)
CCCCOc1ccc(C(O)C(CN2CCOCC2)c2ccccc2)cc1 (stereo unspecified)	GLP1R inv ag 10µM
Cc1cc(C)cc(N2C(=O)CC(Sc3ccccc3C(=O)O)C2=O)c1 (stereo unspecified)	RORg inh inconclusive
COCCCNC(=S)NNC(=O)c1ccc2c(c1)OCO2	none
O=[N+]([O-])c1ccc(NC(=S)N2CCc3ccccc32)cc1	GLP1R inv ag inconclusive, GLP1R cytotox inconclusive, Gal4-VP16 FLuc inconclusive, RORg inh 13µM
S=c1[nH]nc(COc2ccccc2)n1/N=C/C=C/c1ccco1	none

Screening data as filed in PubChem BioAssay.
